USP1-UAF1 inh = USP1/UAF1 (human) deubiquitinase inhibition; O94782; Potency, µM (titrated, usually from 57.1 µM), inactives show top-dose activity change, negative = inhibition, most hits filed as inhibitors; 0.23% of 390,000 active; recombinant USP1/UAF1, Ub-Rhodamine cleavage fluorescence; also: potency is read from the fitted curve at half-maximal effect; nearly all actives have a fitted effect of over 60% in size
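1 nM enzyme complex + cpd, 15 min RT; start with Ub-Rho 150nM final; kinetic fluorescence ex 480/em 540, 6 reads q60 s. Buffer 50mM HEPES pH 7.8, 0.5mM EDTA, 0.1 mg/ml BSA, 1mM TCEP, 0.01% Tween-20.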
Tau fluor cs = counter-screen for tau fibril formation inhibitors; Potency, µM (top dose mostly 57.7 µM), for the others: top-dose activity change, negative = decrease; 0.93% of 280,000 active; AID 1463; tau K18 P301L Alexa594 fluorescence, heparin fibrillization; also: potency is read from the fitted curve at half-maximal effect; nearly all actives have a fitted effect of over 55% in size
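Human tau K18 P301L (15 uM unlabeled, 0.24 uM Alexa 594-labeled) in 100 mM sodium acetate pH 7 with 20 uM heparin, 6 hr at 37 C. ThT 30 uM added, 1 hr ambient; Alexa 594 FP and total fluorescence read at 555/632 nm.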
Tau fibril FP = blocks human tau fibril formation measured by polarization. P10636. K18 P301L tau heparin fibrillization, Alexa594 FP, 6 h. Potency, µM (highest dose often 57.7 µM), inactives show at the top dose activity, negative = inhibition, hits mostly inhibitors. 0.39% of 280,000 active. AID 1468; also: potency is read from the fitted curve at half-maximal effect; nearly all actives have a fitted effect of over 55% in size
Target sequence (P10636 561-689 P618L limits assumed): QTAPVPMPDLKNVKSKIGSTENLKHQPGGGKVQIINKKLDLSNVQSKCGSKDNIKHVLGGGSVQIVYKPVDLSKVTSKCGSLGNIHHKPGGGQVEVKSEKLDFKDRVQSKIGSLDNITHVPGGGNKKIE
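Human K18 P301L fragment (15 uM unlabeled plus 0.24 uM Alexa 594-labeled) in 100 mM sodium acetate pH 7 with compound, aggregation induced by 20 uM heparin for 6 hr at 37 C. ThT (30 uM) added for 1 hr, then Alexa 594 FP read.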
Tau ThT inhib = tau fibrillization inhibition (ThT binding); P10636; recombinant tau K18 P301L (four-repeat tau fragment), heparin-induced fibrillization, ThT fluorescence; Potency, µM (titrated, usually from 57.4 µM), for inactives: at the highest dose activity, negative = inhibition, usual class: inhibitors; 2.1% of 270,000 active; AID 1460; also: potency is read from the fitted curve at half-maximal effect; nearly all actives have a fitted effect of over 55% in size
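Tau K18 P301L fragment (15 uM unlabeled plus 0.24 uM Alexa 594-labeled) in 100 mM sodium acetate pH 7 with compound, fibrillization induced by 20 uM heparin for 6 hr at 37 C. Thioflavin T (30 uM) added, fluorescence read after 1 hr (ex 450, em 510 nm).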
Coupling enz = coupling enzyme interference in Giardia aldolase counter-screen. coupling enzyme system counterscreen, AmpLite Red fluorescence. activity change, negative = inhibition, % at 58.2 µM, hits read low. 0.67% of 290,000 active. AID 2472; in the data active = activity change below about -30%
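Coupling enzymes only (glyceraldehyde-3-phosphate) + compound, at 57.5 uM final, 10 min RT; add substrate/coupling/AmpLite Red mix, 20 min RT; fluorescence ex 525/em 598 nm. Actives flag coupling-system interference.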
Active calls of the source: *; [ ] = remark or other dose. The list is not random: actives were taken first. Their share in the collection is about 2.3%. Unless noted, calls follow the shape of the dose curve; as a rule, active = well fitted curve in the direction sought with a large enough effect; inconclusive = small, poorly fitted or top-dose-only effect, or another doubt; inactive = no such curve, though single readings can be large; an effect the other way counts as inactive or inconclusive. % is scaled to controls: 0 for no effect and ±100 for the full control effect.

`CC(=O)Nc1nc(-c2ccc([N+](=O)[O-])cc2)cs1` gave USP1-UAF1 inh -18%, Tau fluor cs -7%, Tau fibril FP 9%, Tau ThT inhib -5% and Coupling enz 0.
Screening C=CCn1c(N/N=C/c2ccc(O)cc2)nc2ccccc2c1=O returned USP1-UAF1 inh -20%, Tau fluor cs 16µM*[quencher], Tau fibril FP inconclusive, Tau ThT inhib -17% and Coupling enz 0.
For COc1ccc(O)c(-c2c(-c3ccc(Cl)cc3)n[nH]c2C)c1 the results were USP1-UAF1 inh -1%, Tau fluor cs -28%, Tau fibril FP -5%, Tau ThT inhib -13% and Coupling enz -13.
Screening Cc1n[nH]c(C)c1N1C(=O)c2cccc3c(N4CCCCCC4)ccc(c23)C1=O returned USP1-UAF1 inh 25µM*, Tau fluor cs -23%, Tau fibril FP -8%, Tau ThT inhib inconclusive and Coupling enz -4.
`CC(=O)C1=C(C)NC(SCC(=O)c2ccccc2)=C(C#N)C1c1ccco1` (configuration not stated) gave Tau fluor cs inconclusive, Tau fibril FP -2%, Tau ThT inhib 22µM* and Coupling enz -7.
Screening O=C(Nc1ccccc1)c1ccc2nc(-c3ccco3)c(-c3ccco3)nc2c1 returned USP1-UAF1 inh -21%, Tau fluor cs inconclusive, Tau fibril FP inconclusive, Tau ThT inhib inconclusive and Coupling enz -38*.
Screening COc1ccc(N2CCN(C(CNC(=O)c3c(F)cccc3F)c3ccc4c(c3)OCO4)CC2)cc1 (configuration not stated) returned USP1-UAF1 inh -15%, Tau fluor cs inconclusive, Tau fibril FP 16% and Tau ThT inhib inconclusive.
`Cc1ccccc1Nc1oc(-c2ccccc2)nc1-c1ccccc1F` gave Tau fluor cs -21%, Tau fibril FP inconclusive, Tau ThT inhib -6% and Coupling enz 0.
Screening CCOC(=O)c1ccc(CN(Cc2ccc(F)cc2)S(=O)(=O)c2cc(C(=O)Nc3cccc(C(F)(F)F)c3)ccc2F)cc1 returned USP1-UAF1 inh -27%, Tau fluor cs 0%, Tau fibril FP 14µM* and Tau ThT inhib 7%.
Screening COc1ccc(NC(=O)c2cc(S(=O)(=O)N(Cc3ccccc3)c3ccccc3)ccc2Cl)cn1 returned USP1-UAF1 inh -22%, Tau fluor cs -16%, Tau fibril FP -7%, Tau ThT inhib 2% and Coupling enz -44*.
For N#Cc1ccc(-c2cccnc2)nc1SCC(=O)c1ccccc1 the results were USP1-UAF1 inh 92%, Tau fluor cs inconclusive, Tau fibril FP -3%, Tau ThT inhib 4.5µM* and Coupling enz 2.
O=c1ccn(-c2cccc(C(F)(F)F)c2)nc1-c1ccn(-c2ccccc2)n1 was read as USP1-UAF1 inh 1%, Tau fluor cs -16%, Tau fibril FP -5%, Tau ThT inhib -12% and Coupling enz -38*.
Screening COc1ccc(NC(=O)C2=NN(C3CCS(=O)(=O)C3)C(=O)CC2)cc1S(N)(=O)=O (configuration not stated) returned USP1-UAF1 inh -22%.
`COc1cc(/C=C2\COC/C(=C\c3ccc(O)c(OC)c3)C2=O)ccc1O` gave USP1-UAF1 inh -22%, Tau fluor cs inconclusive, Tau fibril FP inconclusive, Tau ThT inhib 10µM* and Coupling enz 1.
CC(=O)Nc1ccc(NC(=O)CCS(=O)(=O)c2ccc3c(c2)CC(=O)N3C)cc1 was read as USP1-UAF1 inh -4%, Tau fluor cs -10%, Tau fibril FP -3% and Tau ThT inhib -10%.
`Cc1ccc(Cl)cc1NC(=O)Cn1nc2c(cc1=O)CC(C)CC2` (configuration not stated) gave USP1-UAF1 inh -4%, Tau fluor cs -2%, Tau fibril FP -8% and Tau ThT inhib 5%.
`O=C(NN1C(=O)c2ccccc2NC1c1ccc([N+](=O)[O-])o1)c1ccccc1` (configuration not stated) gave USP1-UAF1 inh -6%, Tau fluor cs -21%, Tau fibril FP inconclusive, Tau ThT inhib inconclusive and Coupling enz -7.
Screening CC1=C(CC(=O)c2ccc(Cl)cc2)C(=O)c2ccccc2C1=O returned USP1-UAF1 inh inconclusive, Tau fluor cs inconclusive, Tau fibril FP inconclusive, Tau ThT inhib inconclusive and Coupling enz -40*.
Screening COc1cc2[nH]c3c(Cl)ncnc3c2cc1OC returned USP1-UAF1 inh -4%, Tau fluor cs -16%, Tau fibril FP 1%, Tau ThT inhib inconclusive and Coupling enz -43*.
Screening Cc1ccc(/C=C/C(=O)Nn2cnnc2)cc1 returned USP1-UAF1 inh -17%, Tau fluor cs -15%, Tau fibril FP inconclusive, Tau ThT inhib 14µM* and Coupling enz 2.

Assay outcomes (PubChem)
